# Most compounds without a hit are left out; they make up all but 0.86% or so of the library.
# TAR Tat displ – TAR RNA-Tat peptide displacers, HIV-1, primary screen, biochemical, FRET, FAM/TAMRA-labeled Tat. HIV-1 TAR RNA, Tat peptide displacement FRET; hits give high values. z-score (no concentration beside the values). 100,000 compounds, 0.6% hits. AID 1259389, 2018; active = z-score of 3 or more in at least 2 runs
# CDC25B-CDK2 inh – primary biochemical HTRF screen for blockers of M-phase inducer phosphatase 2 binding to CDK2/cyclin A; P30305+P24941; HTRF CDC25B-CDK2/CyclinA binding, anti-His/anti-Flag; hits give high values; z-score (no concentration beside the values); 94,000 compounds, 0.72% hits; AID 1259370, 2018; in the data active = z-score above about 3.2
# Active calls of the source: *; / = not tested or not shown.
SMILES,TAR Tat displ,CDC25B-CDK2 inh
c1ccc2c(C3Nc4cccc5cccc(c45)N3)cccc2c1,8.2*,-1.2
Cc1cc(Nc2ccccc2Cl)n2ncnc2n1,/,2.9
CSc1nc(NCCOC(=O)c2ccco2)c(C#N)c(-c2ccc(C(C)(C)C)cc2)n1,2.7,-1.9
CCOC(=O)c1c(C)[nH]c(NC(=O)N2CCN(C(=O)c3ccco3)CC2)c1C,-1.1,-1.6
Cc1ccccc1CSc1nc2c(c(=O)[nH]1)C(c1ccc(O)c(O)c1)CC(=O)N2 (stereo not drawn),25*,2.9
O=C(O)c1ccc2c(c1)[C@@H]1C=CC[C@@H]1[C@H](c1ccccn1)N2,/,6*
COc1cc(CNC(=O)c2sc3nc(-c4ccncc4)ccc3c2N)cc(OC)c1,1.2,-1.5
NC(N)=NS(=O)(=O)c1ccc(N/C=C\C(=O)c2ccc3ccccc3c2)cc1,/,18*
Cc1noc(/C=C/N(C)C)c1S(=O)(=O)N1CCN(C2CCCC2)CC1,0.98,/
OC(CNc1ccccc1Cl)Cn1nnnc1-c1ccccc1 (stereo not drawn),1.3,-0.69
CC(C)c1ccc(CN(C(=O)c2nc(S(C)(=O)=O)ncc2Cl)C2CCS(=O)(=O)C2)cc1 (stereo not drawn),2.1,-2.1
C=C(C)C(CCC=C(C)C)C12C[C@@H](CC=C(C)C)C(C)(C)C(CC=C(C)C)(C(=O)/C(=C(/O)c3ccc(O)c(O)c3)C1=O)C2=O (stereo partly drawn),8.3*,/
O=C(Nc1ccccc1SCc1cc(=O)n2c(-c3ccccc3)csc2n1)c1ccco1,8.4*,/
Cn1c(=O)sc2cc(NC(=O)Cn3c(=O)oc4ccccc43)ccc21,1.7,7.5*
N/C(Cc1ccc([N+](=O)[O-])cc1)=N\OC(=O)c1cc(Cl)cc(Cl)c1,/,-2.9
CCOc1ccc(S(=O)(=O)Nc2ccc3c(c2)N(S(=O)(=O)c2ccccc2)CCC3)cc1,0.39,/
Clc1ccc(OCCn2c(/C=C/c3ccco3)nc3ccccc32)cc1,-5.8,0.11
O=S(=O)(c1cnc[nH]1)N1CCCC1c1ccccc1Cl (stereo not drawn),0.31,-2.8
O=c1c(O)cc([C@H]2Oc3cc(O)cc(O)c3C[C@H]2O)cc2c([C@H]3Oc4cc(O)cc(O)c4C[C@H]3O)cc(O)c(O)c12,18*,/
CCS(=O)(=O)c1nc(S(=O)(=O)c2ccc(C)cc2)c(NCC2CCCO2)s1 (stereo not drawn),0.21,0.55
Cc1cc(=O)c2c(O)c3c(O)cc(O)c4c5c(O)cc(O)c6c(O)c7c(=O)cc(C)c8c1c2c(c34)c(c65)c78,7.8*,/
N#CC1=C2SCN(Cc3ccco3)CN2C(=O)CC1c1ccc(Br)cc1 (stereo not drawn),2.1,-1.8
CCCS(=O)(=O)N1CCCc2ccc(NS(=O)(=O)c3cc(F)ccc3F)cc21,7.2*,/
Cc1ccc(-n2c(C)c3c(C)nn4cc(C)cc4c3c2C)cc1,/,0.82
Cn1c(=O)n(Cc2ccccc2F)c(=O)c2c1nc1n2CCN1Cc1ccco1,4.7*,/
SMILES,TAR Tat displ,CDC25B-CDK2 inh
COc1cc(CNc2ccc3[nH]c(=O)[nH]c3c2)cc(Br)c1OCc1ccc(F)cc1,-2.9,7.2*
O=C(CCc1nc2sc3c(c2c(=O)[nH]1)CCCCC3)NCCN1CCOCC1,5.5*,/
COc1cc(OC)cc(C(=O)Nc2nc3c(s2)CCc2ccc(OC)cc2-3)c1,1.1,-0.88
CC(C(=O)NC1CCCC1)n1ncn2c(cc3occc32)c1=O (stereo not drawn),1.3,-1.9
CCC(C)NC(=O)CSc1nc2cc(OC)c(OC)cc2c2nc(C)nn12 (stereo not drawn),/,-0.71
O=c1cc2nc(-c3cccs3)nc(SCc3ccc(Br)cc3)n2[nH]1,27*,/
CN(CCNC(=O)C1Cc2ccccc2N1C(=O)c1ccccc1)Cc1ccccc1 (stereo not drawn),1.4,/
O=C1C[C@@H](c2ccc(O)cc2)Oc2cc(O)cc(O)c21,2.9,/
Cc1cc2c(cc3n2CC(C)(C(=O)NC2CCCCC2)N(C2CCCCC2)C3=O)o1 (stereo not drawn),2.8,/
CCCN1CCN(C(=O)Cn2nc(C)c3sc4ccccc4c3c2=O)CC1,1.1,-1.1
O=C(CCc1nc2sc3c(c2c(=O)[nH]1)CCCCC3)N1CCN(C2CCCCC2)CC1,1.6,/
O=C(c1cccc2ccccc12)N1CCC(c2nc3ccccc3s2)CC1,-0.24,-0.45
Cc1nc(N2CCC(C(=O)O)CC2)c2c(C)c(C)sc2n1,4.8*,/
CC(=O)Oc1cc2c(C(=O)N3CCCC3)c(C)oc2c2ccccc12,0.43,3.9
Cc1nn(C)c(C)c1CNC(=O)NCCC(C)C,-0.91,/
O=C(CCCCCn1c(=S)[nH]c2ccccc2c1=O)N1CCc2ccccc2C1,/,-4.5
NC(=O)CN1C(=O)C(O)(CC(=O)c2ccc(F)cc2)c2ccccc21 (stereo not drawn),-0.04,16*
O=C(Cn1c(=O)oc2cc(Cl)ccc21)N1CCN(c2ccc(N3CCOCC3)nn2)CC1,1.7,/
CN1C(=O)CSc2ccc(NC(=O)NCc3ccc(F)cc3)cc21,-0.54,1.9
O=c1cc(-c2ccccc2)oc2ccc(-c3nn[nH]n3)cc12,/,-1.1
O=S1(=O)C[C@H](NCCc2c[nH]c3ccccc23)[C@@H](S(=O)(=O)c2ccc(F)cc2)C1,-2.3,-0.47
CCC(=O)N1N=C(c2ccccc2)CC1c1cc2cc3c(cc2nc1Cl)OCCO3 (stereo not drawn),/,-0.51
COc1ccc(S(=O)(=O)c2c(C(=O)c3ccc(C)cc3)cnc3cc4c(cc23)OCO4)cc1,-0.24,0.07
COc1ccc(N2CSC3=C(C#N)C(c4ccc(OC)cc4OC)CC(=O)N3C2)cc1 (stereo not drawn),-1.2,3.4*
O=C(O)c1cc2ccccc2c(=O)[nH]1,1.9,/
SMILES,TAR Tat displ,CDC25B-CDK2 inh
C=CC1=C(C(=O)O)N2C(=O)[C@@H](NC(=O)/C(=N\O)c3csc(N)n3)[C@H]2SC1 (stereo in doubt),-0.39,/
O=C(O)CN(CCN(CC(=O)O)Cc1ccccc1O)Cc1ccccc1O,2.2,/
O=C(NCCN1CCOCC1)C1CCCN(S(=O)(=O)N2CCOCC2)C1 (stereo not drawn),-0.15,/
O=C(NC1CCCC1)C1CCN(C(=O)c2ccc3c(c2)nnn3C2CCCC2)CC1,0.21,/
Cc1c(C(=O)O)sc2ncnc(NC(C)C)c12,0.33,/
O=C(O[C@@H]1Cc2c(O)cc(O)cc2O[C@@H]1c1ccc(O)c(O)c1)c1cc(O)c(O)c(O)c1,29*,/
Cc1cc(=O)c2c(O)c(O)ccc2o1,/,-2.2
O=C(Nc1ccccc1F)c1cc2ccccc2c(=O)s1,0.24,0.25
Cc1nc(-c2cccs2)c(CC(=O)N2CCN(c3ncccn3)CC2)s1,-0.99,-2.2
Cc1noc(NS(=O)(=O)c2ccc(NC(=O)c3nn(-c4ccccc4)ccc3=O)cc2)c1C,16*,-0.82
Nc1nc2c(s1)c(=O)[nH]c(=O)n2-c1ccccc1,1.2,0.38
CCc1nc(SCc2cc(=O)n3c(C)csc3n2)n[nH]1,0.96,/
Cc1ccc(Cn2c(/C=C/c3ccco3)nc3ccccc32)cc1,-0.25,3.6*
CC(CCc1ccccc1)NC(=O)Nc1cn(C)c(=O)c2ccccc12 (stereo not drawn),0.69,/
CCC1=NN(c2ccccc2)C(=O)C1,-0.73,10*
COc1ccccc1C1Nc2cccc3cccc(c23)N1,4,-0.15
CC1=C(C(=O)OCC2CCCO2)C(c2ccccc2F)C2=C(CC(C)(C)CC2=O)N1 (stereo not drawn),0.14,-0.72
Cc1c(C(=O)O)sc2ncnc(NCCC3=CCCCC3)c12,6.6*,/
O=c1cc(CO)oc(CN2CCN(c3ccccn3)CC2)c1O,/,-0.36
CCOC(=O)N1CCC(Nc2c(N3CCC(N4CCCCC4)CC3)c(=O)c2=O)CC1,0.46,-1.1
CN1CCN(c2cc(NCCO)c3c4c(onc24)-c2ccccc2C3=O)CC1,9*,0.56

# High-throughput results: PubChem, Center for Chemical Genomics, University of Michigan
